Assay results taken from PubChem BioAssay (EPA / NIEHS).
Values joined by “and” are separate entries in the source; they are usually repeats but may differ in a detail not shown here. Equal values may be shown once. Results filed as inconclusive are left out. Where a structure was tested more than once in an assay, its records may differ in their call. Active and inactive are the calls of the source. The calls were made as follows, unless noted: active = hit-call score of the fitted dose curve at least 0.9, where 1 is the maximum; inactive = score below 0.9.

What was measured:
[1] = read-out: Thrombomodulin, THBD (gene 7056); assay: BSK_LPS_Thrombomodulin: BioMAP Diversity Plus: LPS Assay for Thrombomodulin Biomarker Activity (AID 2284296); details: primary human HUVEC with PBMC
Outline: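 Thrombomodulin on the surface of LPS-activated endothelial/PBMC co-cultures was quantified by ELISA at 24 hours post-dosing, with DMSO as baseline. Parallel SRB total-protein staining flagged overt cytotoxicity.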

CD69, CD69 (gene 969) = assay: BSK_LPS_CD69: BioMAP Diversity Plus: LPS Assay for CD69 Biomarker Activity (AID 2284303); details: primary human HUVEC with PBMC
Outline: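 CD69 surface levels were read by ELISA after 24 h chemical treatment of an LPS-stimulated HUVEC plus PBMC co-culture; positive-direction fit against DMSO vehicle.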

[2] = read-out: Interleukin-10 (IL10), IL10 (gene 3586); assay: BSK_IMphg_IL10: BioMAP Diversity Plus: IMphg Assay for Interleukin-10 (IL10) Biomarker Activity (AID 2284294); details: primary human endothelial cells with macrophages
Outline: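 IL-10 read by ELISA after 24 h chemical exposure of primary human venular endothelial cell/macrophage cocultures, with DMSO as baseline. Parallel SRB staining (560 nm) gauged overt cytotoxicity.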

[3] = BSK_IMphg_SRB.Mphg: Macrophage Viability Assessment in the BioMAP Diversity Plus: IMphg Assay (AID 2284295); details: primary human endothelial cells with macrophages
Outline: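 Cytotoxicity read-out: parallel cultures fixed with 10% TCA, stained with 0.1% sulforhodamine B, read at 560 nm. System combines venular endothelium and macrophages; sampled 24 h post-dosing, fitted positively relative to DMSO control.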

[4] = IUF_NPC2c_oligodendrocyte_migration_120hr: Leibniz Research Institute for Environmental Medicine (IUF) 120-hour Neural Progenitor Cell Migration Assay for Oligodendrocyte Migration (NPC2c) (AID 2284297);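 also: O4-positive oligodendrocyte migration distance divided by radial glia migration distance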
Outline: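 Exposure runs 5 days from differentiation onset at 37C, seven concentrations plus solvent control, DMSO at most 0.1%, applied to primary hNPC spheres on laminin. After fixation, O4 immunostaining gives oligodendrocyte distance from the sphere core, relative to radial glia migration.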

[5] = IUF_NPC2a_radial_glia_migration_120hr: Leibniz Research Institute for Environmental Medicine (IUF) 120-hour Neural Progenitor Cell Migration Assay for Radial Glia Migration (NPC2a) (AID 2284298)
Outline: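 Migration distance in um, sphere core edge to migration-area edge, derived by nuclei-density algorithm from Hoechst images after 120 h compound exposure. Primary hNPC spheres differentiated on poly-D-lysine/laminin in N2 medium, 37C; medium half-replaced day 3.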

[6] = IUF_NPC2a_radial_glia_migration_72hr: Leibniz Research Institute for Environmental Medicine (IUF) 72-hour Neural Progenitor Cell Migration Assay for Radial Glia Migration (NPC2a) (AID 2284299)
Outline: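 Single 0.3 mm neurospheres were plated per well in N2 differentiation medium and exposed from the start of differentiation. After 72 hours, brightfield images were taken and radial glia migration from the sphere core edge was measured manually in four directions, averaged per well.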

[7] = IUF_NPC2b_neuronal_migration_120hr: Leibniz Research Institute for Environmental Medicine (IUF) 120-hour Neural Progenitor Cell Migration Assay for Neuron Migration (NPC2b) (AID 2284300)
Outline: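 TUBB3-positive neurons are imaged after 120 h of differentiation, and their mean distance from the sphere edge is normalised to radial glia migration. Single 0.3 mm fetal hNPC spheres on poly-D-lysine/laminin received 7 compound concentrations, ≤0.1% DMSO, refreshed at day 3.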

[8] = IUF_NPC3_neuronal_differentiation_120hr: Leibniz Research Institute for Environmental Medicine (IUF) 120-hour Neuronal Differentiation Assay (NPC3) (AID 2284301)
Outline: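 Neuronal differentiation of primary human neural progenitors measured by high-content imaging: percent TUBB3+ of Hoechst+ nuclei within migrated area at 120 h, seven-point serial dilution plus solvent control, gain or loss relative to DMSO.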

[9] = IUF_NPC4_neurite_length_120hr: Leibniz Research Institute for Environmental Medicine (IUF) 120-hour Neuronal Morphology Assay for Neurite Length (NPC4) (AID 2284302)
Outline: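 Neurons from differentiating human fetal neural progenitor spheres are scored for average neurite length after five days of compound exposure. Fitting uses DMSO as negative control.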

[10] = IUF_NPC5_oligodendrocyte_differentiation_120hr: Leibniz Research Institute for Environmental Medicine (IUF) 120-hour Oligodendrocyte Differentiation Assay (NPC5) (AID 2284304; active = hit-call score of the fitted dose curve at least 0.9, where 1 is the maximum;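 also: primary human fetal neural progenitor spheres plated to migrate and differentiate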)
Outline: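 Oligodendrocyte differentiation scored as O4-positive cells, found by CNN image analysis, as percent of Hoechst-stained nuclei in the migration area. Scoring followed 5 days of exposure of plated hNPC neurospheres differentiating in DMEM/F12 N2 medium at 37C, with compound refreshed at day 3.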

[11] = IUF_NPC4_neurite_area_120hr: Leibniz Research Institute for Environmental Medicine (IUF) 120-hour Neuronal Morphology Assay for Neurite Area (NPC4) (AID 2284305; active = hit-call score of the fitted dose curve at least 0.9, where 1 is the maximum)
Outline: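 Endpoint at 120 h: automated imaging of TUBB3/Hoechst-stained differentiating human neural progenitor spheres, neurite area per neuron from skeletonization. DMSO solvent control, not above 0.1%, set the baseline; medium was half-replaced on day 3.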

[12] = IUF_NPC2-5_cytotoxicity_72hr: Cytotoxicity Assessment at 72 hours in the Leibniz Research Institute for Environmental Medicine (IUF) Neural Progenitor Cell Migration and Differentiation Assay for Cytotoxicity (NPC2-5) (AID 2284306; active = hit-call score of the fitted dose curve at least 0.9, where 1 is the maximum;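 also: LDH release into supernatant measured by resorufin fluorescence marking membrane damage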)
Outline: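 Primary human neural progenitor spheres migrate and differentiate on laminin. Compound is present from the start of differentiation, with DMSO kept at or below 0.1%. At 72 h, supernatant LDH is quantified fluorometrically, with values fitted in the positive direction.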

[13] = IUF_NPC2-5_cytotoxicity_120hr: Cytotoxicity Assessment at 120 hours in the Leibniz Research Institute for Environmental Medicine (IUF) Neural Progenitor Cell Migration and Differentiation Assay (NPC2-5) (AID 2284307; active = hit-call score of the fitted dose curve at least 0.9, where 1 is the maximum;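 as to AC50: LDH released into supernatant as membrane damage marker via resorufin fluorescence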)
Outline: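 Membrane-integrity loss measured as LDH activity in medium supernatant via resazurin-to-resorufin fluorescence after 120 h exposure. hNPC spheres from GW 16-19 fetal cortex differentiated on poly-D-lysine/laminin, 37C, medium half-refreshed day 3; seven concentrations, DMSO max 0.1%.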

[14] = IUF_NPC2-5_cell_number_120hr: Cell Number Assessment at 120 hours in the Leibniz Research Institute for Environmental Medicine (IUF) Neural Progenitor Cell Migration and Differentiation Assay (NPC2-5) (AID 2284308);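 also: count of Hoechst-stained nuclei in migration zone around plated human neural progenitor spheres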
Outline: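 Counting of all Hoechst-stained nuclei in the migration area at 120 h, versus DMSO control. Primary hNPC spheres differentiated on poly-D-lysine/laminin in N2 medium at 37C, dosed from day 0 (7 concentrations, DMSO ≤0.1%), half-refed day 3.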

[15] = IUF_NPC2-5_viability_120hr: Viability Assessment at 120 hours in the Leibniz Research Institute for Environmental Medicine (IUF) Neural Progenitor Cell Migration and Differentiation Assay (NPC2-5) (AID 2284312)
Outline: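 Human fetal (GW 16-19) neural progenitor spheres of 0.3 mm were plated on poly-D-lysine/laminin in N2 differentiation medium and exposed from day 0 for 120 h, with half-medium refresh at day 3. Viability was read as alamar blue resazurin-to-resorufin fluorescence against DMSO.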

[16] = VALA_TUBHUV_Agonist_CellCount: Viability Assessment in the VALA Sciences human Umbilical Vein Endothelial Tubule Formation (TUBHUV) Agonism Assay (AID 2284309; active = hit-call score of the fitted dose curve at least 0.9, where 1 is the maximum)
Outline: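 Viability endpoint by fluorescent imaging of fixed nuclear/CD31-stained HUVEC–HDF co-cultures. Readout is cell count, fitted upward against 0.1% DMSO. Compound exposure was 72 h in 10 ng/ml VEGF, after 3-day co-culture priming.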

[17] = VALA_TUBIPS_Agonist_TubuleLength: VALA Sciences human iPS-derived Endothelial Tubule Formation (TUBIPS) Agonism Assay (AID 2284311; active = hit-call score of the fitted dose curve at least 0.9, where 1 is the maximum)
Outline: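 Agonist-mode readout is the gain in imaged tubule length versus DMSO baseline. It was measured by fluorescence high-content imaging 72 h after dosing human iPSC-derived endothelial cells.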

[18] = VALA_TUBIPS_Antagonist_TubuleLength: VALA Sciences human iPS-derived Endothelial Tubule Formation (TUBIPS) Antagonist Assay (AID 2284313; active = hit-call score of the fitted dose curve at least 0.9, where 1 is the maximum)
Outline: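 Tubule length was quantified by high-content imaging of CD31- and nuclear-stained cells, with 0.1% DMSO as neutral and 100 uM suramin as inhibition control. Compounds were applied for 3 days, in 10 ng/ml VEGF, to cultures pre-grown 3 days.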

[19] = VALA_MIGHUV2_WoundArea: VALA Sciences human Umbilical Vein Endothelial Cell Migration (MIGHUV) Assay, Area of Scratch Wound after Recovery (AID 2284316; active = hit-call score of the fitted dose curve at least 0.9, where 1 is the maximum)
Outline: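 Wound-area endpoint read by fluorescence imaging of Hoechst-stained nuclei after a 24 h recovery period following scratch of HUVEC monolayers (9000 cells/well). Chemicals dosed within 30 min post-scratch, triplicate 6-point series, 0.1% DMSO vehicle; Cytochalasin D positive control.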

Measured: AC50

Oc1c(Cl)cc(Cl)cc1Sc1cc(Cl)cc(Cl)c1O
inactive: [1]
active: CD69, CD69 (gene 969) 24.3 µM and 27.4 µM

O=C(O)CCC(F)(F)C(F)(F)C(F)(F)C(F)(F)C(F)(F)C(F)(F)F
active: [2] 38 µM and 30 µM
inactive: [3] | [1] | CD69, CD69 (gene 969)

O=C1NS(=O)(=O)c2ccccc21
active: [1] 1.09 µM
inactive: [1] | [4] | [5] | [6] | [7] | [8] | [9] | CD69, CD69 (gene 969) | [10] | [11] | [12] | [13] | [14] | [15]

O=C(CCCN1CCC(O)(c2ccc(Cl)cc2)CC1)c1ccc(F)cc1
active: [5] 15.9 µM | [10] 3.35 µM | [13] 1.98 µM
inactive: [4] | [6] | [7] | [8] | [9] | [11] | [12] | [14] | [16] | [17] | [15] | [18] | [19]

OCC(F)(F)C(F)(F)C(F)(F)C(F)(F)C(F)(F)C(F)(F)C(F)(F)C(F)(F)C(F)(F)C(F)(F)C(F)(F)F
inactive: [2] | [1] | CD69, CD69 (gene 969)
active: [2] 835 nM | [3] 550 nM and 521 nM

O=S(=O)(O)C(F)(F)C(F)(F)C(F)(F)C(F)(F)C(F)(F)C(F)(F)C(F)(F)C(F)(F)C(F)(F)C(F)(F)F
active: [2] 13300 nM | [3] 668 nM | CD69, CD69 (gene 969) 14.6 µM and 3.91 µM
inactive: [2] | [3] | [1]

CN(Cc1cnc2nc(N)nc(N)c2n1)c1ccc(C(=O)N[C@@H](CCC(=O)O)C(=O)O)cc1
inactive: [2] | [3] | [1] | CD69, CD69 (gene 969)
active: [3] 3260 nM

O=C(O)CCC(F)(F)C(F)(F)C(F)(F)C(F)(F)C(F)(F)F
active: CD69, CD69 (gene 969) 5.95 µM
inactive: [2] | [3] | [1] | CD69, CD69 (gene 969)

O=C(O)C(F)(F)OC(F)(F)C(F)(F)OC(F)(F)C(F)(F)OC(F)(F)C(F)(F)C(F)(F)C(F)(F)F
active: [2] 53.4 µM and 56.3 µM | [3] 42.9 µM and 45.1 µM | [1] 45.8 µM and 44.1 µM | CD69, CD69 (gene 969) 39.9 µM and 41.2 µM

O=P(O)(O)CCC(F)(F)C(F)(F)C(F)(F)C(F)(F)C(F)(F)C(F)(F)C(F)(F)C(F)(F)F
inactive: [3] | [1] | CD69, CD69 (gene 969)
active: [2] 39.7 µM and 31.3 µM

O=P(O)(O)CCC(F)(F)C(F)(F)C(F)(F)C(F)(F)C(F)(F)C(F)(F)F
active: [1] 0.219 µM
inactive: [2] | [3] | [1] | CD69, CD69 (gene 969)

C=CC(=O)OCCC(F)(F)C(F)(F)C(F)(F)C(F)(F)C(F)(F)C(F)(F)C(F)(F)C(F)(F)F
active: [1] 2.94 µM
inactive: [2] | [3] | [1] | CD69, CD69 (gene 969)

CC(C)c1c(C(=O)Nc2ccccc2)c(-c2ccccc2)c(-c2ccc(F)cc2)n1CC[C@@H](O)C[C@@H](O)CC(=O)O
inactive: [4] | [5] | [6] | [7] | [8] | [9] | [10] | [11] | [14] | [15]
active: [12] 2.54 µM | [13] 1.75 µM

CN(CCO)S(=O)(=O)C(F)(F)C(F)(F)C(F)(F)C(F)(F)C(F)(F)C(F)(F)C(F)(F)C(F)(F)F
inactive: [2] | [3] | [1] | CD69, CD69 (gene 969)

Oc1ccc(Cc2ccccc2O)cc1
inactive: [1] | CD69, CD69 (gene 969)

CC(=O)Nc1ccc(O)cc1
inactive: [4] | [5] | [6] | [7] | [8] | [9] | [10] | [11] | [12] | [13] | [14] | [15]

O=C(CC(=O)C(F)(F)C(F)(F)C(F)(F)F)c1cccs1
inactive: CD69, CD69 (gene 969)
active: [2] 22 µM and 29.2 µM | [3] 43.1 µM and 42.7 µM | [1] 55.5 µM and 54.2 µM

CCCCCCCCCCCC
inactive: [1] | CD69, CD69 (gene 969)
active: [1] 35.4 µM | CD69, CD69 (gene 969) 30.1 µM
